HepG2 viability: counter-screen for TGF-b inhibitors: cytotoxicity in HepG2 cells; Potency, µM (top dose mostly 46.1 µM), for the others: at the top dose activity change, negative = cytotoxicity, most hits filed as cytotoxic; HepG2 CAGA-GFP viability, ATP luminescence, 18 h; 0.76% of 410,000 active
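CellTiter-Glo luminescence gave cytotoxicity after 18 hours at 37 degrees C. The cells were HepG2 CAGA-GFP in 1% FBS DMEM, stimulated with 500 pg/mL TGF-beta after compound addition. %Activity was normalised to no-cell wells (complete cell-killing) and DMSO (no toxicity), and curves were fitted and classified.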
Nrf2 activator: Nrf2 pathway activation; AREc32 ARE-luciferase reporter (MCF7-derived line), luminescence, 24 h; Potency, µM (series often up to 46.1 µM), for the others: at the top dose activation, actives largely listed as activators; 0.31% of 410,000 active; AID 624171; note: % of control where 0% means no effect; nearly all actives have a fitted effect of over 65% in size
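For detection, Steady-Glo was added and plates sat 30 min at RT; before that, AREc32_Fluc cells grown overnight in OPTI-MEM/5% FBS had been treated with 23 nL compound for 24 hr at 37 deg C.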
A549 tox: A549 cytotoxicity, counter-screen for Nrf2 inhibitors; A549 ARE-Fluc cells, CellTiter-Fluor viability, 18-24 h; Potency, µM (doses to about 46 µM), without a hit: at the highest dose activity change, negative = cytotoxicity, most hits filed as inhibitors; 0.16% of 390,000 active; AID 504648; note: % is set by controls: 0 for no effect and ±100 for the full control effect
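A549 ARE_Fluc cells in 5% FBS OPTI-MEM were exposed to compounds in concentration-response for 18-24 h at 37 deg C. Viability was read by CellTiter-Fluor fluorescence (Ex 405/Em 525) after 30 min, before the luciferase read.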
TGFb SMAD3 inh: inhibitors of TGF-b signaling | HepG2 CAGA-GFP TGF-b/SMAD3 reporter, GFP fluorescence, 18 h; TGF-beta stimulated, 500 pg/mL final | Potency, µM (series often up to 46.1 µM), inactives show top-dose activity, negative = inhibition, hits mostly inhibitors | 1.2% of 410,000 active | AID 588855; note: % is set by controls: 0 for no effect and ±100 for the full control effect; nearly all actives have a fitted effect of over 65% in size
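First, reporter cells (HEPG2 CAGA-GFP) rested 2 h at 37 degrees C. Next, compounds were pinned in and TGF-beta added to 500 pg/mL final. After 18 h, GFP was imaged per cell and summed per well.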
Nrf2 block: inhibitors of Nrf2 signaling. A549 ARE-Fluc reporter, luciferase luminescence, 18-24 h. Potency, µM (series often up to 46 µM), inactives show at the top dose activity change, negative = inhibition, most hits filed as inhibitors. 2.1% of 360,000 active; note: % is set by controls: 0 for no effect and ±100 for the full control effect; nearly all actives have a fitted effect of over 60% in size
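Two sequential reads on A549 ARE_Fluc cells exposed to compound for 18-24 h: a CellTiter-Fluor fluorescence read for viability, then a luciferase luminescence read for Nrf2/ARE activity.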
* hit, by the source's call; [ ] = dose if it differs, or a comment. Only some compounds are listed: those with a hit (about 3.6% of all), similar ones and a draw of the others. Calls come from the whole dose curve; as a rule, active = well fitted curve in the direction sought with a large enough effect; inconclusive = small, poorly fitted or top-dose-only effect, or another doubt; inactive = no such curve, though single readings can be large; an effect the other way counts as inactive or inconclusive. Potency is the fitted concentration of half-maximal effect.

COc1ccc(-n2c(=S)[nH]c3cc(C(=O)NC4CCCCC4)ccc3c2=O)c(OC)c1 was read as HepG2 viability 4.1%, Nrf2 activator -0.1%, A549 tox -15.0%, TGFb SMAD3 inh -20.3% and Nrf2 block 14.6µM*.
Screening Clc1ccc(Nc2ncnc3ccc(Br)cc23)cc1 returned HepG2 viability -24.3%, Nrf2 activator 4.4%, A549 tox -10.0%, TGFb SMAD3 inh inconclusive and Nrf2 block 13µM*.
CCN1CSC(=S)N(Cc2ccc(OC)cc2)C1 was read as HepG2 viability 7.94µM*, Nrf2 activator inconclusive, A549 tox 12.2%, TGFb SMAD3 inh 3.98µM* and Nrf2 block 3.9%.
CC(Oc1ccc(Br)cc1Cl)C(=O)Nc1ccncc1 (centres undefined) was read as HepG2 viability -42.5%, Nrf2 activator -1.1%, A549 tox 0.3%, TGFb SMAD3 inh inconclusive and Nrf2 block 20.6µM*.
For COc1ccc(C(=O)C=CNNC(=O)c2ccc(Cl)cc2)cc1 the results were HepG2 viability -31.3%, Nrf2 activator 14.0%, A549 tox -17.1%, TGFb SMAD3 inh 12.6µM* and Nrf2 block inconclusive.
For C(=Cc1cccnc1)c1ccncc1 the results were HepG2 viability 3.7%, Nrf2 activator -0.6%, A549 tox -4.4%, TGFb SMAD3 inh -6.2% and Nrf2 block -2.3%.
For COc1ccc(CCC(C)NCc2cc(OC)cc(OC)c2)cc1 (centres undefined) the results were HepG2 viability -34.9%, Nrf2 activator 0.5%, A549 tox 1.4%, TGFb SMAD3 inh -9.2% and Nrf2 block -5.0%.
CC1CCCCN1CCNC(=O)c1ccc2c(=O)n(Cc3ccc(Cl)cc3)c(=S)[nH]c2c1 (centres undefined) was read as HepG2 viability 12.6µM*, Nrf2 activator 9.0%, A549 tox -6.4%, TGFb SMAD3 inh inconclusive and Nrf2 block 14.6%.
CN(C)CCCOc1ccc(-c2cc3nc(NCc4cccnc4)n(C)c(=O)c3s2)cn1 was read as HepG2 viability -10.8%, Nrf2 activator 0.1%[9.22 µM] and TGFb SMAD3 inh 2.2%.
For COc1cc(/C=C(/NC(=O)c2ccccc2)C(=O)N2CCN(C)CC2)c([N+](=O)[O-])cc1OC the results were HepG2 viability 7.2%, Nrf2 activator 2.4%, A549 tox -2.4%, TGFb SMAD3 inh 6.6% and Nrf2 block -19.4%.
For CC(=O)c1sc2nc(-c3cccs3)cc(C(F)(F)F)c2c1N the results were HepG2 viability -28.4%, Nrf2 activator 6.31µM*, A549 tox 11.5%, TGFb SMAD3 inh 56.1% and Nrf2 block 10.1%.
Screening CN(C)c1ccc(C2CC(c3cccc(NS(C)(=O)=O)c3)=NN2C(=O)c2ccccc2)cc1 (centres undefined) returned HepG2 viability -24.5%, Nrf2 activator 2.8%, A549 tox inconclusive, TGFb SMAD3 inh 0.6% and Nrf2 block 23.1µM*.
For N#C/C(=N\Nc1cccc([N+](=O)[O-])c1)C(=O)c1ccc(Br)cc1 the results were HepG2 viability -39.3%, Nrf2 activator 14.1%, A549 tox -22.2%, TGFb SMAD3 inh 6.31µM* and Nrf2 block 9.2µM*.
`CN(C)CCCN(C(=O)CCOc1ccccc1)c1nc2c(F)cccc2s1` gave HepG2 viability 11.2µM*, Nrf2 activator -3.6%, A549 tox inconclusive, TGFb SMAD3 inh inconclusive and Nrf2 block inconclusive.
For O=C(NCCc1ccccc1)c1ccc(Cn2c(=O)c3cccn3c3cccnc32)cc1 the results were HepG2 viability -1.2%, Nrf2 activator -0.4%, A549 tox -2.8%, TGFb SMAD3 inh 0.1% and Nrf2 block 11.9%.
For Cc1ccc(SCc2nc(-c3ccc(C(=O)NCCc4ccc(Cl)cc4)cc3)oc2C)cc1 the results were HepG2 viability 7.2%, Nrf2 activator -0.2%, A549 tox -0.1%, TGFb SMAD3 inh -5.8% and Nrf2 block inconclusive.
`Cc1nnc(N/N=C/c2ccc(-c3ccccc3F)o2)n1N` gave HepG2 viability -96.1%, Nrf2 activator -3.2%, A549 tox 0.4%, TGFb SMAD3 inh inconclusive and Nrf2 block inconclusive.
COCCNC(=O)CSc1ccc(-c2nc3ccccc3[nH]2)cn1 was read as HepG2 viability 0.4%, Nrf2 activator 2.7%, A549 tox -6.7%, TGFb SMAD3 inh -3.6% and Nrf2 block 12.8%.
For Cc1sc2ncnc(N3CCC(C(=O)N(C)CC(=O)Nc4ccccc4Br)CC3)c2c1C the results were HepG2 viability -6.5%, Nrf2 activator -1.0%, A549 tox -11.1%, TGFb SMAD3 inh -1.5% and Nrf2 block inconclusive.
Screening CC(C)(C)c1ccc(N=C2SCC(=O)N2Cc2cccs2)cc1 returned HepG2 viability -6.2%, Nrf2 activator 15.7%, A549 tox -2.4%, TGFb SMAD3 inh -23.0% and Nrf2 block inconclusive.
For COc1ccccc1CNc1ncc(-c2ccc(F)cc2)n1C the results were HepG2 viability -27.8%, Nrf2 activator 0.3%, A549 tox -1.0%, TGFb SMAD3 inh -3.8% and Nrf2 block -5.2%.
For CCOC(=O)c1c(C)n(-c2ccccc2)c2ccc(OC(=O)c3ccccc3NC(=O)C(C)(C)C)cc12 the results were HepG2 viability 22.4µM*, Nrf2 activator -5.8%, A549 tox 13.0%, TGFb SMAD3 inh inconclusive and Nrf2 block -19.8%.

Source: PubChem
